According to PubChem BioAssay AID434989 (The Scripps Research Institute Molecular Screening Center, 2010):
Screen size: about 330,000 compounds; about 1,400 (0.42%) were called active. This is one part of a sample in which actives are shown more often than they occur.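 The calls were made as follows: active = inhibition above its plate's threshold, mean inhibition of all tested compounds on the plate plus 3 SD (cut at about 37% in these data); inactive = the rest.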

Each molecule was assayed against Orexin/Hypocretin receptor type 1 (Homo sapiens) (UniProt O43613) (assay: OX1R (HCRTR1) antagonists, primary screen, fluorescence, CHO/OX1R cells, Fluo-8 calcium, orexin A (AID 434989;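 also: 0% = orexin A challenge wells and 100% = SB-334867-A antagonist wells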)). Details: Fluo-8 calcium fluorescence, at 5 µM, hits give high values.
Chain of Orexin/Hypocretin receptor type 1 (Homo sapiens) (O43613 whole entry, looked up): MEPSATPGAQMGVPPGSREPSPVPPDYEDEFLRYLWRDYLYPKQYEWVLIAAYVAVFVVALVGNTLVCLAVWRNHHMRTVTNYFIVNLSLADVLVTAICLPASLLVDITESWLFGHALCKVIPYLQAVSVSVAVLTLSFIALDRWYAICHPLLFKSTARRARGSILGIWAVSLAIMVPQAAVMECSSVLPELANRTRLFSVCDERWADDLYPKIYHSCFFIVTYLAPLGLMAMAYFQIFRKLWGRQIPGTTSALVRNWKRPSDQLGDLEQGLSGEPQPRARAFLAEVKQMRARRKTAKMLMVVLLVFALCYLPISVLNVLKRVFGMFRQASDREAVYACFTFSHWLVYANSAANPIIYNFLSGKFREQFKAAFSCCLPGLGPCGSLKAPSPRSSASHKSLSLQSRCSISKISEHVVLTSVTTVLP
`COc1cc(/C=C2/SC(=S)N(Cc3ccccc3)C2=O)cc(OC)c1O` was tested, and the inhibition was 31.2% (inactive).
For `CC1CCCCC1NC(=O)Cn1c(=O)cnc2ccccc21` (centres undefined), the inhibition was -6.73% (inactive).
For `C[N+](C)(CCCCCC[N+](C)(C)CCCN1C(=O)c2cccc3cccc(c23)C1=O)CCCN1C(=O)c2cccc3cccc(c23)C1=O`, the inhibition was -0.77% (inactive).
For `O=C(Nc1cccc2cccnc12)c1cccc(N2C(=O)CCC2=O)c1`, the inhibition was 45.5% (active).
`Cc1ccc(C)c(S(=O)(=O)N2CCN(c3ncnc4sccc34)CC2)c1` was tested, and the inhibition was 51.7% (active).
With `CC(=O)N1c2ccc(S(=O)(=O)N3CCCC(C(=O)Nc4cccc(Cl)c4)C3)cc2CC1C` (centres undefined) the inhibition was 0.09% (inactive).
`COc1ccccc1NC(=O)COC(=O)CNC(=O)C1CCCCC1` was tested, and the inhibition was -0.83% (inactive).
With `CCCCNS(=O)(=O)CCNCc1ccccc1OC` the inhibition was -14.5% (inactive).
With `COc1cccc(C(=O)OCC(=O)c2[nH]c(C)c(C(C)=O)c2C)c1` the inhibition was 11% (inactive).
`CCc1ccccc1OCC(=O)Nc1ccc(C)c(S(=O)(=O)N2CCCCCC2)c1` was tested, and the inhibition was 71.1% (active).
For `Cc1cc(N2C(=O)C(O)=C(C(=O)c3ccc(C)o3)C2c2ccc(OCc3ccccc3)cc2)no1` (centres undefined), the inhibition was -19.8% (inactive).
`O=C(COC(=O)/C=C/c1cccc(Cl)c1)NCc1cccs1` was tested, and the inhibition was -21.7% (inactive).
In the case of `CCC(=O)N1CCN(c2ccccc2NC(=O)COc2cccc(C)c2C)CC1`, the inhibition was -25.6% (inactive).
For `O=C(COC(=O)CN1C(=O)C2CCCCC2C1=O)Nc1ccc(F)c(F)c1F` (centres undefined), the inhibition was -8.95% (inactive).
With `O=C(Nc1ccc(NC(=O)c2ccco2)c(Cl)c1)c1cccc([N+](=O)[O-])c1` the inhibition was -19.9% (inactive).
`O=C(NC(Nc1nc2ccc([N+](=O)[O-])cc2s1)(C(F)(F)F)C(F)(F)F)c1ccccc1` was tested, and the inhibition was 59.4% (active).
For `CN(C(=O)c1cccc(NC(=O)Cc2ccc([N+](=O)[O-])cc2)c1)C1CCC1`, the inhibition was -24% (inactive).
`Cc1ccc(NC(=O)OCc2cncs2)cc1` was tested, and the inhibition was -7.33% (inactive).
`CCOC(=O)CC1C(=O)NCCN1c1nc2c(C)cccn2c(=O)c1/C=C1\SC(=S)N(C(C)CC)C1=O` (centres undefined) was tested, and the inhibition was 78.6% (active).
`CC(=O)NC(Cc1c[nH]c2ccccc12)C(=O)O` (centres undefined) was tested, and the inhibition was -1.34% (inactive).
`CCC(=O)c1ccc(OCC(=O)Nc2ccc3nc(C)sc3c2)cc1` was tested, and the inhibition was -9.93% (inactive).
In the case of `O=C(CNC(=O)c1ccccc1)Oc1ccc([N+](=O)[O-])cc1`, the inhibition was -4.15% (inactive).
For `S=C(NCC1COc2ccccc2O1)Nc1ccc(Br)cc1` (centres undefined), the inhibition was 15.9% (inactive).
`O=C(C[C@H]1C[C@H](C(=O)N2CCOCC2)[C@@]2(CCC3CCCC3)c3[nH]c4ccc(Cl)cc4c3CCN2C1=O)NCc1ccco1` was tested, and the inhibition was 21.8% (inactive).
`N#CC(=C1CCCC1)c1nc(-c2ccc(Cl)cc2)cs1` was tested, and the inhibition was -23.8% (inactive).
In the case of `CCOC(=O)N1CCN(C(=O)CSc2nc(=O)n3cccc(C)c3n2)CC1`, the inhibition was -4.53% (inactive).
For `c1ccc(-c2cc3c(NCC4COc5ccccc5O4)ncnc3s2)cc1` (centres undefined), the inhibition was -20% (inactive).
With `Fc1ccc2[nH]c3c(N4CCSCC4)ncnc3c2c1` the inhibition was 52.4% (active).
In the case of `CCN(CC)S(=O)(=O)c1ccc(N(C)Cc2ccc(C(F)(F)F)cc2)nc1`, the inhibition was 29.3% (inactive).
With `COc1cccc(C(=O)NC(=O)Nc2nc(C)cc(C(F)(F)F)n2)c1` the inhibition was 43.9% (active).
With `COc1cc(OC)cc(C(=O)N[C@H](C(=O)OCC(=O)NC(C)c2ccccc2)C(C)C)c1` (some centres undefined) the inhibition was 59% (active).
For `Cc1cccc(OCC(=O)NC(=S)Nc2ccccc2N2CCOCC2)c1`, the inhibition was -22.4% (inactive).
With `O=C(NCCc1ccco1)c1ccc(OCc2cn3ccccc3n2)cc1` the inhibition was -20.6% (inactive).
In the case of `COc1ccc(CNc2nc(NCc3ccc(OC)cc3)c3ncn(C4CCCC4)c3n2)cc1`, the inhibition was -5.92% (inactive).
With `COc1cccc2sc3cc(NCC[C@@H]4CCCN4C)ccc3c(=O)c12` the inhibition was -2.27% (inactive).
In the case of `C=CC[C@H](CC(=O)OC(C)(C)C)C(=O)OC[C@H]1CCCN1C(=O)[C@H](CC=C)CC(=O)N(CCO)Cc1ccccc1`, the inhibition was -15.6% (inactive).
`COc1ccc2[nH]c3c(c2c1)CCN1C(=O)C(CC(=O)NCCCN(C)C)C[C@H](C(=O)N2CCOCC2)[C@@]31CCC1CCCC1` (some centres undefined) was tested, and the inhibition was -21.8% (inactive).
With `Cc1ccc(C(=O)NCCNC(=O)c2cnccn2)cc1` the inhibition was -1.97% (inactive).
`COc1cc(NC(=O)COC(=O)c2ccc([N+](=O)[O-])s2)cc(OC)c1OC` was tested, and the inhibition was -20.3% (inactive).
For `O=C1C=CN2CCCC2CC1` (centres undefined), the inhibition was -11.6% (inactive).
For `COC(=O)c1cccc(NC(=O)c2cccc(N3C(=O)CCC3=O)c2)c1`, the inhibition was 13.2% (inactive).
In the case of `CCOC(=O)[C@H]1[C@H]2COc3ccccc3[C@@H]2N2C(=O)CN(Cc3ccccc3)C(=O)[C@@]12C`, the inhibition was -30.6% (inactive).
For `Cc1ccc(S(=O)(=O)Nc2ccc3c(c2)C(=O)N([C@H](C)CO)C[C@@H](C)[C@@H](CN(C)C(=O)Nc2cccc4ccccc24)O3)cc1`, the inhibition was 1.83% (inactive).
With `O=c1c2ccccc2nc2n1C(CSCc1cccc(C(F)(F)F)c1)CS2` (centres undefined) the inhibition was 45.5% (active).
For `O=C(CCCOc1ccccc1)NNC(=O)c1ccc(Cl)cc1`, the inhibition was -15.2% (inactive).
In the case of `CCOc1ccc(CCNC(=O)C(CC)n2nc(C)n3c(cc4sccc43)c2=O)cc1OCC` (centres undefined), the inhibition was 64.5% (active).
For `COc1ccc(-c2nc3cc(C)ccn3c2NC2CCCCC2)cc1SC1CCCCC1`, the inhibition was 25.4% (inactive).
With `COC(=O)c1ccc(/C=C/c2c(-c3ccc(OC)cc3)sc3ccccc23)cc1` the inhibition was -6.38% (inactive).
In the case of `CC1=C/C(=N\OS(=O)(=O)c2ccccc2)C=CC1=O`, the inhibition was 50.8% (active).
For `Cc1ccc(S(=O)(=O)NCC(=O)NNC(=O)c2ccc(Br)cc2)cc1C`, the inhibition was -11.2% (inactive).
For `COc1cc(SC#N)ccc1N=Cc1c(C)[nH]n(-c2ccc(C)cc2)c1=O`, the inhibition was 67.5% (active).
For `COC(=O)[C@]1(Cc2ccccc2)N[C@H](CN(C)S(=O)(=O)c2ccc(OC(F)(F)F)cc2)[C@@H]2C(=O)N(Cc3ccccc3)C(=O)[C@@H]21`, the inhibition was -14.3% (inactive).
For `Cc1ccc(-n2[nH]c(C)c(/C=N/N3C(=O)c4cccc5cccc(c45)C3=O)c2=O)cc1`, the inhibition was -11.8% (inactive).
In the case of `COc1ccc2sc(-c3ccc(N(C)C)cc3)c(C#CCO)c2c1`, the inhibition was 61% (active).
For `Fc1ccc2cnc(-c3ccccc3)cc2c1`, the inhibition was -19.1% (inactive).
For `O=C(NN=C1CCC(=NNC(=O)c2cccnc2)CC1)c1cccnc1`, the inhibition was -6.2% (inactive).
With `C=CCOc1cccc(C2C(C(=O)c3ccc(C)o3)=C(O)C(=O)N2c2nnc(C)s2)c1` (centres undefined) the inhibition was 51% (active).
With `O=C(COC(=O)c1ccccn1)NNC(=O)c1ccc(Br)cc1` the inhibition was -3.43% (inactive).
`CCOC(=O)C1CCN(c2ncnc3c2oc2ccc(Br)cc23)CC1` was tested, and the inhibition was -11.1% (inactive).
With `O=C1CCC/C=C/C[C@@H](CC(=O)N(CCO)Cc2ccccc2)C(=O)NC[C@H](c2ccccc2)O1` the inhibition was -18% (inactive).
With `COc1ccc(Nc2ccc([N+](=O)[O-])cn2)cn1` the inhibition was -22.9% (inactive).
`Cn1c2ccccc2c(=O)c2c(=O)n(Cc3ccco3)c(COc3ccccc3)nc21` was tested, and the inhibition was -11.8% (inactive).
`Cc1cccc(NC(=O)NC(=S)NC(=O)c2ccccc2)c1` was tested, and the inhibition was -26.4% (inactive).
In the case of `COc1ccccc1CNC(=O)C1CCCN(S(=O)(=O)c2cccc3cccnc23)C1` (centres undefined), the inhibition was 79.2% (active).
For `CSc1ccc(NC(=O)/C=C/C(=O)O)cc1`, the inhibition was -13% (inactive).
In the case of `COc1ccc(N2CCN(C(CNS(=O)(=O)c3ccc(C)cc3)c3ccccc3)CC2)cc1` (centres undefined), the inhibition was -26.8% (inactive).
For `COc1ccc(CNC(=O)CNC(=O)c2sc3ccccc3c2Cl)cc1OC`, the inhibition was -23.5% (inactive).
In the case of `CC(C)(C)OC(=O)C[C@@H]1C/C=C\C[C@@H](CC(=O)N[C@H](CO)Cc2ccccc2)C(=O)NCCOC1=O`, the inhibition was 2.53% (inactive).
`COc1ccc(/C=C/C(=O)OCC(=O)NC2CCCCCC2)cc1OC` was tested, and the inhibition was -27.2% (inactive).
With `O=c1c2ccccc2nc2n1C(CSc1ccc(F)cc1)CN2` (centres undefined) the inhibition was -5.98% (inactive).
`COc1ccc(C)cc1S(=O)(=O)N1CCN(S(=O)(=O)c2cc(C(=O)O)ccc2C)CC1` was tested, and the inhibition was -8.92% (inactive).
For `N#C/C(=C1/CCCN1)c1ccccn1`, the inhibition was -3.72% (inactive).
`CCn1c(COc2cccc(OC)c2)nnc1SCC(=O)N1CCOCC1` was tested, and the inhibition was -6.58% (inactive).
With `C/C=C/c1ccc(OCC(=O)NNC(=O)CN(C)S(=O)(=O)c2ccc(C)cc2)c(OC)c1` the inhibition was -47.6% (inactive).
With `COc1ccc(CNC(=O)C[C@H]2C[C@H](C(=O)N3CCOCC3)[C@@]3(C)c4[nH]c5cc(CCC(=O)N(C)C)ccc5c4CCN3C2=O)cc1OC` the inhibition was -8.18% (inactive).
`O=C(Cc1ccc(Cl)cc1)NC(=S)Nc1ccccc1O` was tested, and the inhibition was 61.6% (active).
With `Cc1cc(C)cc(OCC(=O)NC(C)c2ccccc2)c1` (centres undefined) the inhibition was -37.8% (inactive).
In the case of `O=C(CN1C(=O)NC2(CCCC2)C1=O)Nc1cc(C(F)(F)F)ccc1N1CCOCC1`, the inhibition was -28.3% (inactive).
In the case of `CCc1ccccc1NC(=O)c1ccc2snnc2c1`, the inhibition was -1.72% (inactive).
For `O=C(O)CC1=C(Nc2ccccc2)C(=O)N(c2ccccc2)C1c1ccc(Cl)cc1` (centres undefined), the inhibition was -21.1% (inactive).
`O=C(/C=C/c1ccc2c(c1)OCCO2)c1ccc(O)cc1` was tested, and the inhibition was -5.09% (inactive).
In the case of `CC1CCN(c2oc(-c3ccccc3F)nc2C#N)CC1`, the inhibition was -6.67% (inactive).
In the case of `Cc1ccc([C@@H]2CC=C(C(=O)O)[C@H](c3cccc(Cl)c3)N2S(=O)(=O)c2ccc(C)cc2)cc1`, the inhibition was 10.8% (inactive).
`CN1C(=O)c2cccc3c(N)ccc(c23)C1=O` was tested, and the inhibition was 41.1% (active).
With `CC(=O)c1c(C)[nH]c(C(=O)COC(=O)c2cccc(S(=O)(=O)N(C)c3ccccc3)c2)c1C` the inhibition was 63.5% (active).
With `CCCCNC(=O)C(C)N(CCN(C)C)C(=O)CCCN1C(=O)NC(c2ccc(Cl)cc2)C(C(=O)OCc2ccccc2)=C1C` (centres undefined) the inhibition was -28.8% (inactive).
In the case of `CC(=O)Nc1ccc(S(=O)(=O)NCC(=O)OCC(=O)c2ccc[nH]2)cc1`, the inhibition was -2.13% (inactive).
`CN(C)c1ccc(/C=C2\NC(=S)N(Cc3ccccc3)C2=O)cc1` was tested, and the inhibition was 91.7% (active).
`COc1ccccc1/C=N/Nc1nc(C)c(C(C)=O)s1` was tested, and the inhibition was -4.69% (inactive).
